The structures appear in SMILES notation. The panel holds about 79,000 compounds, 15% with a hit somewhere; the sample as a whole holds those more often. Values without a mark were called inactive. The source made the active and inactive calls. No stated cut-off is given here; in the data, active means growth inhibition above about 70%; inactive means the rest.

A short description of one experiment: NCI Yeast Anticancer Drug Screen. Data for the mec2-1 strain (AID 157). Conditions: S. cerevisiae mec2-1 strain, at 50.0 µM, hits give high values. Summed up: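 mec2-1 yeast strain, carrying an alteration in DNA damage repair or cell cycle control, was exposed to compounds; growth inhibition was measured relative to vehicle-treated controls.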
Regarding `COCCN(CCOC)C(=O)Nc1cccc(Cl)c1`, the growth inhibition is 6.3%.

As for `OCC(O)COCC#Cc1ccccc1` (stereo not given), the growth inhibition is 1.85%.

Regarding `CCC1=NS(=O)(=O)c2c(ncn2C)N1`, the growth inhibition was 8.55%.

Regarding `COc1ccccc1C(O)c1ccccc1` (stereo not given), the growth inhibition was -30.4%.

On to `O=C(/C=C/c1ccccc1)[c-]1[c-][c-][c-][c-]1.[Fe].[c-]1[c-][c-][cH-][c-]1`, for which the growth inhibition is 11.6%.

For `COC(=O)c1cc(-c2ccncc2)[nH]c(=O)c1C#N`, the growth inhibition was -32.1%.

Take `COC(=O)C1(CC(=O)c2ccc(Cl)cc2Cl)NC(=S)NC(=O)C1C#N` (stereo not given): the growth inhibition was 9.05%.

For the molecule `COC=C(C(=O)OC)C(=O)OC`, the growth inhibition was 3.9%.

For the molecule `NC(=O)c1cccc(NC=O)c1`, the growth inhibition is 6%.

Consider `CCOC(=O)C(C(=O)OCC)C(C)(C)C`, for which the growth inhibition is -18.3%.

As to `COC(=O)C(Cc1nc2ccccc2[nH]c1=O)C(=O)C(=O)Nc1ccc([N+](=O)[O-])cc1[N+](=O)[O-]` (stereo not given), the growth inhibition is 22.7%.

On to `O=S(=O)(O)c1cccc(/C(=N\Nc2ccccn2)c2ccccn2)c1`, for which the growth inhibition was 25.9%.

For `CC(NC(=O)C(Cc1ccccc1)NC(=O)OCc1ccccc1)C(=O)NC1C(CO)OC(n2cnc3c(N)ncnc32)C1O` (stereo not given), the growth inhibition is -3.9%.

Take `CCOC(=O)c1cc2c(nc1N)C(=O)CCCC2`: the growth inhibition was -59.1%.

Turning to `CN1CCS(=O)(=O)NC(Cc2ccccc2)C(=O)N2CCCC2C1=O` (stereo not given), the growth inhibition is -13.2%.

On to `O=S1(=O)CCC(Br)c2ccccc2C1` (stereo not given), for which the growth inhibition was 21%.

In the case of `Nc1ccc(S(=O)(=O)c2ccc(Nc3ccnc4cc(Cl)ccc34)cc2)cc1`, the growth inhibition was 13.6%.

Regarding `CCN(CC)CCC(=O)N1C/C(=C/c2ccccc2)C(=O)/C(=C\c2ccccc2)C1`, the growth inhibition was 37.9%.

With `Cc1cc2cc3oc(C)cc3cc2o1`, the growth inhibition is -6.45%.

With `N#CC1=C(Nc2ccccc2)CCC1`, the growth inhibition is -11.6%.

As to `CCOC(=O)c1ccc(-n2nc3nc(N)[nH]c(=O)c3n2)cc1`, the growth inhibition was -21.2%.

As to `O=C1C2C3C=CC(C2C(=O)N1CCl)C1C2C(=O)N(CCl)C(=O)C2C31` (stereo not given), the growth inhibition was 21.1%.

With `COc1cccc(Oc2c(O)c3ccc(OC)cc3oc2=O)c1`, the growth inhibition is 11.2%.

In the case of `OCC1=CC(c2ccccc2)(c2ccccc2)c2ccccc21`, the growth inhibition was 96.3% (active).

For the molecule `Nc1nc2c(c(=O)[nH]1)C(c1ccccc1)C(c1ccccc1)C2` (stereo not given), the growth inhibition is -8.65%.

For `CCCCCC1OC1CC1OC1CCCCCCCC(=O)O` (stereo not given), the growth inhibition was -21.1%.

For `CCOP(=O)(OCC)/C(C#N)=C/c1cccc([N+](=O)[O-])c1`, the growth inhibition is 2.5%.

As for `OC1C=COC2COC(c3ccccc3)OC12` (stereo not given), the growth inhibition is -8.95%.

In the case of `O=C(O)COc1ccc2ccccc2c1`, the growth inhibition was 3.55%.

Turning to `COC(=O)C1=C(C(=O)OC)C2CCCOC2=C(C)C1` (stereo not given), the growth inhibition is 12.1%.

Consider `Cc1ccc2ccc(=O)oc2c1`, for which the growth inhibition was 1.05%.

Take `CCOc1ccc(N=Nc2ccc3oc(=O)c(C(=O)Nc4ccc(OC)cc4)cc3c2)cc1`: the growth inhibition is 5.9%.

Turning to `CCCc1cc(=O)oc2c(C=O)c(O)cc(O)c12`, the growth inhibition was 24.7%.

For `CN(C)/C=N/NC(=O)C(O)c1ccccc1` (stereo not given), the growth inhibition is 2.2%.

`C/C(CC(=O)Nc1cccc([N+](=O)[O-])c1)=N\NC(=O)CC#N`: the growth inhibition was -13.3%.

Consider `CC(=O)OC1C(NC(=O)OCc2ccccc2)CC(NC(=O)OCc2ccccc2)C(O)C1O` (stereo not given), for which the growth inhibition was -12.5%.

For `N#Cc1[nH]c(=S)[nH]c1N`, the growth inhibition is -7.85%.

For `CCc1cccc(CC)c1Nc1nc(C)nc2c1cnn2C`, the growth inhibition was -1.85%.

Regarding `O=CNNC(=O)Nc1cccc2ccccc12`, the growth inhibition was -8.85%.

As for `CC(C)C(Br)CCC1=CCC(Br)(Br)C1` (stereo not given), the growth inhibition is 82.2% (active).

A short description of a further experiment: NCI Yeast Anticancer Drug Screen. Data for the sgs1 mgt1 strain (AID 161).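 Further: 0% = growth of cultures given vehicle only.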 Conditions: S. cerevisiae sgs1 mgt1 strain, at 50.0 µM, hits give high values. Summed up:
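Yeast cells carrying a defined DNA-repair defect were exposed to test compounds. Growth inhibition was measured relative to vehicle-treated controls.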
For `COCCN(CCOC)C(=O)Nc1cccc(Cl)c1`, the growth inhibition is 15.9%.

Turning to `OCC(O)COCC#Cc1ccccc1` (stereo not given), the growth inhibition was 3.1%.

For the molecule `CCC1=NS(=O)(=O)c2c(ncn2C)N1`, the growth inhibition was -5.6%.

Turning to `COc1ccccc1C(O)c1ccccc1` (stereo not given), the growth inhibition is 15.3%.

As for `O=C(/C=C/c1ccccc1)[c-]1[c-][c-][c-][c-]1.[Fe].[c-]1[c-][c-][cH-][c-]1`, the growth inhibition was 9.05%.

On to `COC(=O)c1cc(-c2ccncc2)[nH]c(=O)c1C#N`, for which the growth inhibition was -33.9%.

On to `COC(=O)C1(CC(=O)c2ccc(Cl)cc2Cl)NC(=S)NC(=O)C1C#N` (stereo not given), for which the growth inhibition is -8.2%.

Consider `COC=C(C(=O)OC)C(=O)OC`, for which the growth inhibition is 0.5%.

As to `NC(=O)c1cccc(NC=O)c1`, the growth inhibition is 22.1%.

As to `CCOC(=O)C(C(=O)OCC)C(C)(C)C`, the growth inhibition is -28.2%.

Turning to `COC(=O)C(Cc1nc2ccccc2[nH]c1=O)C(=O)C(=O)Nc1ccc([N+](=O)[O-])cc1[N+](=O)[O-]` (stereo not given), the growth inhibition was 4.45%.

Regarding `O=S(=O)(O)c1cccc(/C(=N\Nc2ccccn2)c2ccccn2)c1`, the growth inhibition is 59.8%.

Turning to `CC(NC(=O)C(Cc1ccccc1)NC(=O)OCc1ccccc1)C(=O)NC1C(CO)OC(n2cnc3c(N)ncnc32)C1O` (stereo not given), the growth inhibition is -2.1%.

With `CCOC(=O)c1cc2c(nc1N)C(=O)CCCC2`, the growth inhibition was -48.3%.

Consider `CN1CCS(=O)(=O)NC(Cc2ccccc2)C(=O)N2CCCC2C1=O` (stereo not given), for which the growth inhibition is -4.5%.

Consider `O=S1(=O)CCC(Br)c2ccccc2C1` (stereo not given), for which the growth inhibition was -7%.

As for `Nc1ccc(S(=O)(=O)c2ccc(Nc3ccnc4cc(Cl)ccc34)cc2)cc1`, the growth inhibition is 5.05%.

With `CCN(CC)CCC(=O)N1C/C(=C/c2ccccc2)C(=O)/C(=C\c2ccccc2)C1`, the growth inhibition was 12.8%.

Consider `Cc1cc2cc3oc(C)cc3cc2o1`, for which the growth inhibition is -7.8%.

Regarding `N#CC1=C(Nc2ccccc2)CCC1`, the growth inhibition is -0.8%.

In the case of `CCOC(=O)c1ccc(-n2nc3nc(N)[nH]c(=O)c3n2)cc1`, the growth inhibition was -4.35%.

As for `O=C1C2C3C=CC(C2C(=O)N1CCl)C1C2C(=O)N(CCl)C(=O)C2C31` (stereo not given), the growth inhibition is 7.85%.

Take `COc1cccc(Oc2c(O)c3ccc(OC)cc3oc2=O)c1`: the growth inhibition is -2.1%.

`OCC1=CC(c2ccccc2)(c2ccccc2)c2ccccc21`: the growth inhibition is 96.7% (active).

For the molecule `Nc1nc2c(c(=O)[nH]1)C(c1ccccc1)C(c1ccccc1)C2` (stereo not given), the growth inhibition was 3.8%.

Regarding `CCCCCC1OC1CC1OC1CCCCCCCC(=O)O` (stereo not given), the growth inhibition was -3.85%.

Take `CCOP(=O)(OCC)/C(C#N)=C/c1cccc([N+](=O)[O-])c1`: the growth inhibition was -4.85%.

For `OC1C=COC2COC(c3ccccc3)OC12` (stereo not given), the growth inhibition is 6.1%.

On to `O=C(O)COc1ccc2ccccc2c1`, for which the growth inhibition is -22.9%.

For `COC(=O)C1=C(C(=O)OC)C2CCCOC2=C(C)C1` (stereo not given), the growth inhibition was -6.15%.

On to `Cc1ccc2ccc(=O)oc2c1`, for which the growth inhibition is 2.85%.

Consider `CCOc1ccc(N=Nc2ccc3oc(=O)c(C(=O)Nc4ccc(OC)cc4)cc3c2)cc1`, for which the growth inhibition was -17.7%.

In the case of `CCCc1cc(=O)oc2c(C=O)c(O)cc(O)c12`, the growth inhibition was 20.6%.

On to `CN(C)/C=N/NC(=O)C(O)c1ccccc1` (stereo not given), for which the growth inhibition was 4.45%.

`C/C(CC(=O)Nc1cccc([N+](=O)[O-])c1)=N\NC(=O)CC#N`: the growth inhibition was 0.55%.

On to `CC(=O)OC1C(NC(=O)OCc2ccccc2)CC(NC(=O)OCc2ccccc2)C(O)C1O` (stereo not given), for which the growth inhibition is 5.4%.

In the case of `N#Cc1[nH]c(=S)[nH]c1N`, the growth inhibition is 2.6%.

For `CCc1cccc(CC)c1Nc1nc(C)nc2c1cnn2C`, the growth inhibition was 5.55%.

Consider `O=CNNC(=O)Nc1cccc2ccccc12`, for which the growth inhibition was -20%.

Take `CC(C)C(Br)CCC1=CCC(Br)(Br)C1` (stereo not given): the growth inhibition is 88.5% (active).

Values taken from PubChem BioAssay (NCI).
